Here are results for eight molecules from PubChem BioAssay (Tox21).

Structures are written as SMILES. Results filed as inconclusive are left out. Active and inactive are the calls of the source. Unless noted, calls follow the shape of the full dose curve.

Experiment [1] in a line: Nuclear factor erythroid 2-related factor 2/antioxidant responsive element (Nrf2/ARE) small molecule agonists: qHTS cell viability counter screen in human keratinocytes (AID 1919968; active = well fitted cell-killing curve with a large enough effect in the repeat runs; also: nearly all actives have a fitted effect of over 55% in size; also: potency is read from the fitted curve at half-maximal effect). In outline: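 Fluorescence read-out from CellTiter-Fluor after 1 h at 37 C. Wells held HaCaT-derived ARE-luciferase reporter cells (1,500/well) treated 23 h with DMSO-dissolved compounds. Run in the same wells as the luciferase agonist read.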

The nature of experiment [2]: Nuclear factor erythroid 2-related factor 2/antioxidant responsive element (Nrf2/ARE) small molecule agonists: luciferase reporter gene qHTS assay in human keratinocytes (AID 1919969). Also: nearly all actives have a fitted effect of over 35% in size. Also: potency is read from the fitted curve at half-maximal effect. A general note: Reporter assays use an easily measured gene product as a stand-in for the process of interest.
Experiment [3] has as its target Gonadotropin-releasing hormone receptor (Homo sapiens) (UniProt P30968). As to the kind of experiment: Human gonadotropin-releasing hormone receptor (GnRHR) small molecule agonists, calcium flux assay in GnRHR-HEK293 cells (AID 1920063). Also: nearly all actives have a fitted effect of over 35% in size. In outline:
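Calcium-dye fluorescence, Ex/Em=480/540, recorded every 1 sec over 3 min after compound addition to GnRHR-HEK293 cells. Cells had been seeded 18 hours earlier and dye-loaded for 1 hour at 37 C. Fifteen concentrations, triplicates.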

Experiment [4] in a line: G protein-coupled receptor (GPCR) small molecule agonists, calcium flux assay: HEK293 wild type cell line counter screen (AID 1920065). In outline:
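Agonist mode; 18 h seeding at 37 C, 1 h dye load at 37 C; compounds pinned from DMSO, ATP as positive control; kinetic fluorescence 480/540 nm, 3 min, 1 s reads; 15 concentrations, triplicate.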
In general terms: Calcium flux is commonly read through the fluorescence of an indicator in the cells.

Experiment [5] can be described thus: p53 small molecule agonists, cell-based qHTS assay with human liver microsomes (AID 1963577).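 Also: p53 response element beta-lactamase reporter cells with liver microsomes plus NADPH.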 In outline: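 HLM-supplemented p53RE-bla reporter assay: 16 h compound exposure at 37 C, microsomes and NADPH each 0.5 mg/mL final, read by fluorescence intensity.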
Experiment [6] in a line: p53 small molecule agonists, cell-based qHTS assay with rat liver microsomes (AID 1963578). In outline:
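Quantitative HTS of the Tox21 10K library: p53RE-bla cells, rat liver microsomes plus NADPH at 0.5 mg/mL final each, 16 h at 37 C, beta-lactamase fluorescence detection.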
A general note: qHTS replaces the single test concentration by a dilution series.

Experiment [7] can be described thus: p53 small molecule agonists, cell-based qHTS assay with human liver microsomes: qHTS cell viability counter screen (AID 1963579). Also: nearly all actives have a fitted effect of over 45% in size. In outline:
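Viability of p53RE-bla cells is measured as CellTiter-Glo luminescence following a 16 h, 37 C incubation with compound, liver microsomes from human donors and NADPH.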

Experiment [8] can be described thus: p53 small molecule agonists, cell-based qHTS assay with rat liver microsomes: qHTS cell viability counter screen (AID 1963580). Also: nearly all actives have a fitted effect of over 45% in size. In outline:
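Rat liver microsome (0.5 mg/mL final) and NADPH (0.5 mg/mL final) co-incubation with compounds for 16 h at 37 C on HCT-116 p53RE-bla cells; cytotoxicity taken from intracellular ATP luminescence.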

Experiment [9] can be described thus: p53 small molecule agonists, cell-based qHTS assay: qHTS cell viability counter screen (AID 1963581). Also: nearly all actives have a fitted effect of over 45% in size. In outline:
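Cytotoxicity read-out: ATP-based luminescence (CellTiter-Glo, 30 min RT) measured in the same wells as the p53 reporter assay, HCT-116 p53RE-bla cells, 16 h compound exposure at 37 C.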

Experiment [10] in a line: p53 small molecule agonists, cell-based qHTS assay (AID 1963582; active = well fitted activation curve with a large enough effect in the signal ratio in the repeat runs, not every such curve was filed as active; the % refers to the signal ratio). In outline:
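Fluorescence intensity read-out of a beta-lactamase reporter under a p53 response element. Cells were exposed to DMSO-dissolved compounds for 16 h at 37 C, then developed with FRET substrate for 2 h at RT.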

The target in experiment [11] is 5-hydroxytryptamine receptor 2A (Homo sapiens) (UniProt P28223). Put plainly: 5-hydroxytryptamine receptor 2A (HTR2A) small molecule agonists, cell-based qHTS assay (AID 1963587). Also: nearly all actives have a fitted effect of over 30% in size. In outline: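 Kinetic calcium-flux fluorescence (2 min, 1 sec intervals) after compound addition in agonist mode. HTR2A-CHO cells were cultured 18 h, then dye-loaded 1 h at 37 C.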
Chain of 5-hydroxytryptamine receptor 2A (Homo sapiens) (P28223 whole entry, looked up): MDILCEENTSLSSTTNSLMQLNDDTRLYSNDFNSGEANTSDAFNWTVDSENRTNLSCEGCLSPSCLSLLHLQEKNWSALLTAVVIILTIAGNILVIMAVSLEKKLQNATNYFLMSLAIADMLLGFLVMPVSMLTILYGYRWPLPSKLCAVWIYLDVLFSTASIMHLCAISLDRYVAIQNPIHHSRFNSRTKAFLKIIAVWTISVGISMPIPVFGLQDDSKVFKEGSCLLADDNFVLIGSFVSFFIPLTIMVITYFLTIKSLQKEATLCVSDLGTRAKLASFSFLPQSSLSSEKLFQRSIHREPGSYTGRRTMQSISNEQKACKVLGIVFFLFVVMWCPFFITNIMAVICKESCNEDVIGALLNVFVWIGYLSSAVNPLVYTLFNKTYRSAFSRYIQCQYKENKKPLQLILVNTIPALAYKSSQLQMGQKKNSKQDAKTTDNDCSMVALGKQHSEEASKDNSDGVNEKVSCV
Experiment [12] addresses Muscarinic acetylcholine receptor M1 (Homo sapiens) (UniProt P11229). Put plainly: Cholinergic receptor muscarinic 1 (CHRM1) small molecule antagonists, cell-based qHTS assay (AID 1963588). Also: nearly all actives have a fitted effect of over 40% in size. In outline:
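Compounds were tested at 15 concentrations in three independent runs. Dye-loaded CHRM1-CHO cells were exposed 5 min at room temperature before stimulation by acetylcholine added at 50nM. Intracellular calcium was read kinetically on FDSS for 3 min.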

For experiment [13] the target is unchanged. Put plainly: Cholinergic receptor muscarinic 1 (CHRM1) small molecule agonists, cell-based qHTS assay (AID 1963589). Also: nearly all actives have a fitted effect of over 35% in size. In outline: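 Calcium flux read-out: kinetic fluorescence at 1 sec intervals after pin-tool compound addition to dye-loaded CHRM1-CHO cells (human M1). Agonist mode; 15 concentrations tested in triplicate independent runs.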
Experiment [14] can be described thus: cAMP Responsive Elements (CRE) small molecule antagonists, cell-based qHTS assay (AID 1963591; active = well fitted inhibition curve with a large enough effect in the signal ratio in the repeat runs, not every such curve was filed as active; the % refers to the signal ratio). In outline: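 HEK293T CRE-bla; 18 h preincubation; compound pin-transfer; NKH477 0.25 uM final, 3 h, 37 C; LiveBLAzer FRET substrate 2 h RT.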
In experiment [15] the target is Beta-2 adrenergic receptor (Homo sapiens) (UniProt P07550). As to the kind of experiment: Adrenergic beta2 receptor (ADRB2) small molecule antagonists, cell-based qHTS assay (AID 1963592). Also: series mostly up to about 92 µM; nearly all actives have a fitted effect of over 50% in size. In outline: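 Assay format: CHO-ADRB2 cells, 18-20hr seeding at 37C/5% CO2, then compound plus 1nM isoproterenol agonist mix for 0.5hr RT. Homogeneous time-resolved fluorescence cAMP detection after 1hr, expressed as 665/615 nm ratio.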
Chain of Beta-2 adrenergic receptor (Homo sapiens) (P07550 whole entry, looked up): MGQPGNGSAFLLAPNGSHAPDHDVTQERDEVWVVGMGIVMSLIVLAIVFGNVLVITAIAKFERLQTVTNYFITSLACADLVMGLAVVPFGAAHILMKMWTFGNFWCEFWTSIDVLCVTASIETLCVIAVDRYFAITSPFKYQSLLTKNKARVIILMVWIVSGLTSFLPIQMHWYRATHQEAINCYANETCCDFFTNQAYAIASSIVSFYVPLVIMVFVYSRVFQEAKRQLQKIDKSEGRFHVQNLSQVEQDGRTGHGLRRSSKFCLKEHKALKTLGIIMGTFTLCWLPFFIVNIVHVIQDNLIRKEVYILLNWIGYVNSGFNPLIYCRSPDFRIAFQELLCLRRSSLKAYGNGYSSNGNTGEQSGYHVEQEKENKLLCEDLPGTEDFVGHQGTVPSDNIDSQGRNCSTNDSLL

Experiment [16] concerns the target D(2) dopamine receptor (Homo sapiens) (UniProt P14416). Put plainly: Dopamine D2 receptor (DRD2) small molecule agonists, cell-based qHTS assay (AID 1963594). Also: nearly all actives have a fitted effect of over 35% in size. In outline:
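cAMP accumulation in DRD2-HEK293 cells measured by HTRF after 1 h detection; compounds added 10 min before NKH477 (200nM […]) forskolin-analogue stimulation, 30 min at room temperature, with Ro20-1724 present at 0.1 mM final.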

Experiment [17] has the same target. As to the kind of experiment: Dopamine D2 receptor (DRD2) small molecule antagonists, cell-based qHTS assay (AID 1963595; active = well fitted inhibition curve with a large enough effect in the signal ratio in the repeat runs, with a control signal flat; the % refers to the signal ratio). In outline: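 DRD2-HEK293; 0.1 mM Ro20-1724; cpd 10 min RT; NKH477 200 nM + quinpirole 12 nM, 30 min RT; HTRF cAMP (cAMP-d2/anti-cAMP cryptate), 665/620 nm ratio after 1 h.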
Experiment [18] is described as follows: cAMP Responsive Elements (CRE) small molecule agonists, cell-based qHTS assay (AID 1963590). In outline:
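Beta-lactamase reporter readout: LiveBLAzer B/G FRET substrate, 2 h at room temperature, added after 3 h compound treatment of CRE-bla HEK 293T cells at 37 C/5% CO2.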

Experiment [19] deals with 5-hydroxytryptamine receptor 2A (Homo sapiens) (UniProt P28223). Put plainly: 5-hydroxytryptamine receptor 2A (HTR2A) small molecule antagonists, cell-based qHTS assay (AID 1963586). Also: nearly all actives have a fitted effect of over 45% in size. In outline:
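CHO cells stably expressing human HTR2A were plated for 18 h at 37 C, then loaded with calcium dye for 1 h. Compounds were preincubated 5 min at room temperature before DOI (4 nM solution) was added. Kinetic fluorescence was read for 3 min.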

Chain of D(2) dopamine receptor (Homo sapiens) (P14416 whole entry, looked up): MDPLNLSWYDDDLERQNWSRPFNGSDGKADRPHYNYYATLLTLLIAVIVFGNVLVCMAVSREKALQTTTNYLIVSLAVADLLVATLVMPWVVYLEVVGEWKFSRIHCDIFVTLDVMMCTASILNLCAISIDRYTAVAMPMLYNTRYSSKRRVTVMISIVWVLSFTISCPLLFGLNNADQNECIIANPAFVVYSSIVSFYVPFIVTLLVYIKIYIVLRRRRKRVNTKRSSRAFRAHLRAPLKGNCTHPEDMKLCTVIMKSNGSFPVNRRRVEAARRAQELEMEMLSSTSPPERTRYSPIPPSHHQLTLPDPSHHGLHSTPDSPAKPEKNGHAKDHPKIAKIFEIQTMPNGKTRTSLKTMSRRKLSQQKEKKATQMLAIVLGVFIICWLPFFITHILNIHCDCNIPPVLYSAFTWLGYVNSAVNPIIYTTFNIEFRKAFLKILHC
Chain of Gonadotropin-releasing hormone receptor (Homo sapiens) (P30968 whole entry, looked up): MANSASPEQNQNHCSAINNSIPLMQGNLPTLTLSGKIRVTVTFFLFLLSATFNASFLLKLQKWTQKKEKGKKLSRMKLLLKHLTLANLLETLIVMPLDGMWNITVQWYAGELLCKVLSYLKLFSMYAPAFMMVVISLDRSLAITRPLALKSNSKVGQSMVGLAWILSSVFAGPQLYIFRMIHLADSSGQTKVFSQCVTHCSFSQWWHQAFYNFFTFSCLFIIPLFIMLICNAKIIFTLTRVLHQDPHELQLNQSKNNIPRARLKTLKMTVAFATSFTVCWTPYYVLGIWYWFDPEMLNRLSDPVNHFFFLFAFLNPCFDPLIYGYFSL
Chain of Muscarinic acetylcholine receptor M1 (Homo sapiens) (P11229 whole entry, looked up): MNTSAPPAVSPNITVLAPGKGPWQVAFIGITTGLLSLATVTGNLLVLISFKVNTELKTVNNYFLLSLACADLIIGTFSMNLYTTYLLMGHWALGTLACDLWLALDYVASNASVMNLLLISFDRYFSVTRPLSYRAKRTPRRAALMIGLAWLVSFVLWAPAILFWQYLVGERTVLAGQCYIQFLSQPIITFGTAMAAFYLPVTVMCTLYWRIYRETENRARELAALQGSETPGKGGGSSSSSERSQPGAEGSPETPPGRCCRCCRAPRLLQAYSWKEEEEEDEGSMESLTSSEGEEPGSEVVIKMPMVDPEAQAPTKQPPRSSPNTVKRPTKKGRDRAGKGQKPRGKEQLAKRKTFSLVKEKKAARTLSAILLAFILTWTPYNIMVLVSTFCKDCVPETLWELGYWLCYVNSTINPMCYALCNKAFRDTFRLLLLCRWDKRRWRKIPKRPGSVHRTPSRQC

Turning to `O=[N+]([O-])c1cc(Cl)c(Cl)c(Cl)c1Cl`, the Potency result in [1], in experiment [3], in [5], in experiment [6], in experiment [7] and in [8] was “inactive” in each case. The Potency result in experiment [9], in experiment [10], in experiment [11], in experiment [12], in experiment [13] and in [14] was “inactive” throughout. Also, the Potency result in [15], in [16] and in experiment [17] was “inactive” throughout. Further, the Potency in experiment [2] is 48.4 µM (active). In addition, the result in experiment [4] was inactive.

Consider `O=C1C(CCS(=O)c2ccccc2)C(=O)N(c2ccccc2)N1c1ccccc1` (stereo not drawn), for which the Potency entry in experiment [1], in experiment [2], in experiment [3], in experiment [5], in experiment [6] and in [7] was “inactive” throughout. Besides, the Potency result in experiment [8], in [9], in [10], in experiment [18], in experiment [14] and in [15] was “inactive” throughout. The Potency result in [16] and in experiment [17] was “inactive” each time. Besides, the result in [4] was inactive.

As to `O=C(O)c1cc(O)c2c(c1)C(=O)c1cccc(O)c1C2=O`, the Potency result in experiment [1], in [2], in experiment [3], in [5], in experiment [6] and in experiment [7] was “inactive” throughout. Moreover, the Potency result in experiment [8], in experiment [9], in experiment [11], in experiment [12], in experiment [13] and in experiment [15] was “inactive” in each case. For the same molecule, the Potency entry in [16] was “inactive”. Also, the result in experiment [4] was inactive.

On to `COCCCCCCCCOCCC[Si](C)(O[Si](C)(C)C)O[Si](C)(C)C`, for which the Potency in experiment [1] is 61.1 µM (active). The Potency result in [2], in [3], in [5], in experiment [6], in [7] and in [8] was “inactive” each time. For the same molecule, the Potency result in [9], in experiment [19], in experiment [12], in [13], in [15] and in [17] was “inactive” each time. Further, in experiment [4], the outcome was inactive.

`CC(=O)OC(C)=O`: the Potency result in experiment [1], in experiment [2], in experiment [3], in experiment [5], in experiment [6] and in experiment [7] was “inactive” in each case. In addition, the Potency entry in experiment [8], in experiment [10], in experiment [19], in experiment [11], in [13] and in experiment [18] was “inactive” each time. In addition, the Potency entry in experiment [14], in experiment [15], in experiment [16] and in experiment [17] was “inactive” in each case. Further, in [4], the outcome was inactive.

On to `C/C(=N\O)c1ccc(OCC(=O)N2CCCCC2)cc1`, for which the Potency result in [1], in experiment [3], in experiment [5], in [6], in experiment [7] and in experiment [8] was “inactive” in each case. The Potency result in experiment [9], in experiment [19], in [11], in experiment [12], in experiment [13] and in [18] was “inactive” throughout. Also, the Potency result in experiment [14], in [15], in experiment [16] and in [17] was “inactive” each time. The Potency in [2] is 11.9 µM (active). The result in [4] was inactive.

Take `Nc1cc(C(=O)O)ccc1Cl`: the Potency entry in experiment [1], in experiment [2], in experiment [3], in [5], in experiment [6] and in experiment [7] was “inactive” in each case. The Potency entry in [8], in experiment [9], in experiment [11], in [12], in experiment [18] and in experiment [14] was “inactive” in each case. Besides, the Potency result in experiment [15] and in experiment [17] was “inactive” each time. The result in experiment [4] was inactive.

Take `CC(C)(C)NCC(O)COc1cccc2c1C[C@H](O)[C@H](O)C2` (stereo partly drawn): the Potency result in [1], in experiment [2], in experiment [3], in experiment [5], in [6] and in [7] was “inactive” each time. For the same molecule, the Potency entry in experiment [8], in experiment [9], in [10], in [18], in experiment [14] and in experiment [17] was “inactive” in each case. The outcome in experiment [4] was inactive.
